# Key:
# Experiment in all cases: DAPPL (digital affinity profiling via proximity ligation, sequencing); 10 mM Tris-HCl pH 7.5, 50 mM NaCl, 1 mM DTT, 4% glycerol, room temperature, 30 min; GST-TFs on glutathione beads, 16-mer random dsDNA library, 0.1% formaldehyde crosslink after washing; high values mean tight binding
# Details in all cases: protein: recombinant; tags: N-terminal GST; dsDNA, one strand shown
# FLI1 = molecular target: T1, FLI1 (Homo sapiens, UniProt Q01543 1-452)
# T1 sequence: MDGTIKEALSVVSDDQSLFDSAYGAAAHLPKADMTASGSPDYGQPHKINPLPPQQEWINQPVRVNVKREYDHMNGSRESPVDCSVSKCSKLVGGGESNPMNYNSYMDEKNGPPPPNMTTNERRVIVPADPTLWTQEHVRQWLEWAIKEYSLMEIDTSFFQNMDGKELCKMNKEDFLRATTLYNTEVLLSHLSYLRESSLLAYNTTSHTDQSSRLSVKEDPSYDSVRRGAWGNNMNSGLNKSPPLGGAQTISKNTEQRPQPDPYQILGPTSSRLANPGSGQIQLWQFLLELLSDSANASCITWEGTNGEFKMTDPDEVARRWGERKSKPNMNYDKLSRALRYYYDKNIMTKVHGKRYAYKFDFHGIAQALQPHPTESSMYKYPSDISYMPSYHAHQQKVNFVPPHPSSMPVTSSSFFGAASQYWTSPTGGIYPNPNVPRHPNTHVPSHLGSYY
# In short: (§1)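 Binding signal is each hexamer's read frequency for a factor divided by its frequency in the tag-only sample. The factors were GST-fused human transcription factors from yeast, captured on glutathione beads, DNA-barcoded and pooled with that sample. Pools were incubated with 200 nmole of a random double-stranded 16-mer DNA library in Tris/NaCl/DTT/glycerol buffer at room temperature for 30 min, then washed, crosslinked with 0.1% formaldehyde, proximity-ligated with BsaI/T4 ligase (1 h, 37 °C), PCR-amplified and sequenced on an Illumina NextSeq500.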
# ELK1 = molecular target: T2, ELK1 (Homo sapiens, UniProt P19419 1-428)
# T2 sequence: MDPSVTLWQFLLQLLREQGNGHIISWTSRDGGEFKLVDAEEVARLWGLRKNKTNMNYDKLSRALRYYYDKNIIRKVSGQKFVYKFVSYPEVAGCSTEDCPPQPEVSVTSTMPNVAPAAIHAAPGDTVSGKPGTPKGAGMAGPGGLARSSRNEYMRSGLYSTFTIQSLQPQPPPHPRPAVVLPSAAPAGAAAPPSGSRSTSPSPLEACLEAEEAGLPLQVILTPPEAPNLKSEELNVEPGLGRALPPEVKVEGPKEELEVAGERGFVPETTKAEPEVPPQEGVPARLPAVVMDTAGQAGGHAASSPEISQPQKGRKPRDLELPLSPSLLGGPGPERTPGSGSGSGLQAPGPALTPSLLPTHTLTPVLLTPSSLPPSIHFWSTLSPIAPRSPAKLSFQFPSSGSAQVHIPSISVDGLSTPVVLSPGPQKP
# In short: as §1
# GABPA = molecular target: T3, GABPA (Homo sapiens, UniProt Q06546 1-454)
# T3 sequence: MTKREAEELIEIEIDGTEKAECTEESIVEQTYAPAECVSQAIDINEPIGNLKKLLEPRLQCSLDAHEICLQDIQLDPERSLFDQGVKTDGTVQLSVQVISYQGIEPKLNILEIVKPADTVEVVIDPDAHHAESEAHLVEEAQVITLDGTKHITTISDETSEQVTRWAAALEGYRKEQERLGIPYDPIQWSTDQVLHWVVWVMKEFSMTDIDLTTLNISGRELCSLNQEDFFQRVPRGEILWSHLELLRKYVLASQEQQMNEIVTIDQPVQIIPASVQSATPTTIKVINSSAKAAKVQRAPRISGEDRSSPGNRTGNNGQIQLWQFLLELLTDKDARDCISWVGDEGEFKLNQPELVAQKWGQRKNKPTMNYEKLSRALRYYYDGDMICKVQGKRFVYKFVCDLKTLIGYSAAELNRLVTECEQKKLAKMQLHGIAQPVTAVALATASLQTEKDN
# In short: as §1
# ERG = molecular target: T4, ERG (Homo sapiens, UniProt P11308 1-479)
# T4 sequence: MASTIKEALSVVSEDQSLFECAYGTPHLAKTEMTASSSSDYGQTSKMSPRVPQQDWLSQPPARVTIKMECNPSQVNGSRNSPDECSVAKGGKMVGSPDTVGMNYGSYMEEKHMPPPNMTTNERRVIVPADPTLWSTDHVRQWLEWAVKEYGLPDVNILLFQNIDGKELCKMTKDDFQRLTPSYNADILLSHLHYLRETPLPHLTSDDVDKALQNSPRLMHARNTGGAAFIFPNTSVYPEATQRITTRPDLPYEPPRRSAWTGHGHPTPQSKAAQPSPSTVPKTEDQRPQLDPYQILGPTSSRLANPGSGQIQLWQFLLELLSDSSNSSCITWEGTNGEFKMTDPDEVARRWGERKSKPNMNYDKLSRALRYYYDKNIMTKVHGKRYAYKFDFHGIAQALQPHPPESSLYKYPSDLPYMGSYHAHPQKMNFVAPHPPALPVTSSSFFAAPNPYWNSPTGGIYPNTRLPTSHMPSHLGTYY
# In short: as §1
# ELF1 = ELF1 (Homo sapiens, UniProt P32519 1-619)
# ELF1, sequence (P32519 whole entry): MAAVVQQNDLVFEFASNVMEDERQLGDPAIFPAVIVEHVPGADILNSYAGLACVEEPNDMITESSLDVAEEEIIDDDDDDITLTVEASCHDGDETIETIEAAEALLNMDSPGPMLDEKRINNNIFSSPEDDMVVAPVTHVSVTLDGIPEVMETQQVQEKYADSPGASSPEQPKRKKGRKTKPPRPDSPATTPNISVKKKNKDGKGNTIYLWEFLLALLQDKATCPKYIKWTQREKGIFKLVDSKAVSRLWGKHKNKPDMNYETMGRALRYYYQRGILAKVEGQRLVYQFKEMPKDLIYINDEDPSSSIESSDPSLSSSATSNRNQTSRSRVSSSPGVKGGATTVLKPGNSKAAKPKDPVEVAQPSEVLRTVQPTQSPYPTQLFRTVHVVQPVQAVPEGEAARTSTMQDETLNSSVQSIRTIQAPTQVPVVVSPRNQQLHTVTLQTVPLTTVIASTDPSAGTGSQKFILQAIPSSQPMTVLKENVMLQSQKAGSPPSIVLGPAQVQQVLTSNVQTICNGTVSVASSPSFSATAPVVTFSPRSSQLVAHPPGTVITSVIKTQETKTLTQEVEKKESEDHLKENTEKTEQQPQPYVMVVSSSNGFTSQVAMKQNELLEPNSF
# In short: as §1
# EHF = molecular target: T5, EHF (Homo sapiens, UniProt Q9NZC4 1-300)
# T5 sequence: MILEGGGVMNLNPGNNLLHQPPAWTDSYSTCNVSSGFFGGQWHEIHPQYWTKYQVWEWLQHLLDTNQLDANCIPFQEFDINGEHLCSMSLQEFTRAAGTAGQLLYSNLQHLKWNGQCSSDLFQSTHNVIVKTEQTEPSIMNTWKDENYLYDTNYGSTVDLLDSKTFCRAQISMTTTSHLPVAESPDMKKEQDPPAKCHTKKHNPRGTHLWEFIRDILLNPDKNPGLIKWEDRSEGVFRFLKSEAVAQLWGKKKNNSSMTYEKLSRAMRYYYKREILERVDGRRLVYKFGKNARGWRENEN
# In short: as §1
# SPI1 = SPI1 (Homo sapiens, UniProt P17947 1-270)
# In short: as §1
# SPIB = SPIB (Homo sapiens, UniProt Q01892 1-262)
# SPIB, sequence (Q01892 whole entry): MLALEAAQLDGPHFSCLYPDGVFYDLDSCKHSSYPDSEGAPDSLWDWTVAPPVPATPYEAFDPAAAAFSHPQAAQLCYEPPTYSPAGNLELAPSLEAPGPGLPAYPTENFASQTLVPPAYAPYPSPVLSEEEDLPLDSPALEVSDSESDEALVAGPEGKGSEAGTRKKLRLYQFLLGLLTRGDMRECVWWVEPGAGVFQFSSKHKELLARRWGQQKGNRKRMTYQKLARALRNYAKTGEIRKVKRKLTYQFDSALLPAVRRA
# In short: as §1
# ELK3 = molecular target: T6, ELK3 (Homo sapiens, UniProt P41970 1-407)
# T6 sequence: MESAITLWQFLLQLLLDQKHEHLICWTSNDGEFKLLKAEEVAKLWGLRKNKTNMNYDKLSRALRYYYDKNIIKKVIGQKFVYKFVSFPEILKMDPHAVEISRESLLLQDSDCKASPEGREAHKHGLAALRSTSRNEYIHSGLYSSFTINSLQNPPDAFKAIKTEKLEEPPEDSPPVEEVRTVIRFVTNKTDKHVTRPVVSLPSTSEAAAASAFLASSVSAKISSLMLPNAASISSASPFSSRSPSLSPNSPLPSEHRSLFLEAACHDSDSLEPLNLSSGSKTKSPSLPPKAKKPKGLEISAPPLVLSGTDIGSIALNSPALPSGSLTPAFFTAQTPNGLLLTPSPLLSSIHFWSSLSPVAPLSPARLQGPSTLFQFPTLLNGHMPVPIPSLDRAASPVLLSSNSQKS
# In short: as §1
Sequence,binding signal (FLI1),binding signal (ELK1),binding signal (GABPA),binding signal (ERG),binding signal (ELF1),binding signal (EHF),binding signal (SPI1),binding signal (SPIB),binding signal (ELK3)
ACCTTT,"1.52 fold enrichment (6-mer frequency, TF over GST control)","1.33 fold enrichment (6-mer frequency, TF over GST control)","1.47 fold enrichment (6-mer frequency, TF over GST control)","1.38 fold enrichment (6-mer frequency, TF over GST control)","1.47 fold enrichment (6-mer frequency, TF over GST control)","1.38 fold enrichment (6-mer frequency, TF over GST control)","1.49 fold enrichment (6-mer frequency, TF over GST control)","1.45 fold enrichment (6-mer frequency, TF over GST control)","1.35 fold enrichment (6-mer frequency, TF over GST control)"
TAGCTC,"1.17 fold enrichment (6-mer frequency, TF over GST control)","1.13 fold enrichment (6-mer frequency, TF over GST control)","1.2 fold enrichment (6-mer frequency, TF over GST control)","1.11 fold enrichment (6-mer frequency, TF over GST control)","1.18 fold enrichment (6-mer frequency, TF over GST control)","1.25 fold enrichment (6-mer frequency, TF over GST control)","1.21 fold enrichment (6-mer frequency, TF over GST control)","1.05 fold enrichment (6-mer frequency, TF over GST control)","1.28 fold enrichment (6-mer frequency, TF over GST control)"
TCCCAC,"1.31 fold enrichment (6-mer frequency, TF over GST control)","1.42 fold enrichment (6-mer frequency, TF over GST control)","1.36 fold enrichment (6-mer frequency, TF over GST control)","1.37 fold enrichment (6-mer frequency, TF over GST control)","1.47 fold enrichment (6-mer frequency, TF over GST control)","1.38 fold enrichment (6-mer frequency, TF over GST control)","1.34 fold enrichment (6-mer frequency, TF over GST control)","1.26 fold enrichment (6-mer frequency, TF over GST control)","1.27 fold enrichment (6-mer frequency, TF over GST control)"
CCGAAT,"1.23 fold enrichment (6-mer frequency, TF over GST control)","1.1 fold enrichment (6-mer frequency, TF over GST control)","1.25 fold enrichment (6-mer frequency, TF over GST control)","1.07 fold enrichment (6-mer frequency, TF over GST control)","1.22 fold enrichment (6-mer frequency, TF over GST control)","1.24 fold enrichment (6-mer frequency, TF over GST control)","1.2 fold enrichment (6-mer frequency, TF over GST control)","1.22 fold enrichment (6-mer frequency, TF over GST control)","1.14 fold enrichment (6-mer frequency, TF over GST control)"
CGCCCT,"1.44 fold enrichment (6-mer frequency, TF over GST control)","1.36 fold enrichment (6-mer frequency, TF over GST control)","1.37 fold enrichment (6-mer frequency, TF over GST control)","1.31 fold enrichment (6-mer frequency, TF over GST control)","1.43 fold enrichment (6-mer frequency, TF over GST control)","1.35 fold enrichment (6-mer frequency, TF over GST control)","1.24 fold enrichment (6-mer frequency, TF over GST control)","1.36 fold enrichment (6-mer frequency, TF over GST control)","1.5 fold enrichment (6-mer frequency, TF over GST control)"
AAATCA,"1.12 fold enrichment (6-mer frequency, TF over GST control)","1.19 fold enrichment (6-mer frequency, TF over GST control)","1.19 fold enrichment (6-mer frequency, TF over GST control)","1.18 fold enrichment (6-mer frequency, TF over GST control)","1.21 fold enrichment (6-mer frequency, TF over GST control)","1.25 fold enrichment (6-mer frequency, TF over GST control)","1.26 fold enrichment (6-mer frequency, TF over GST control)","1.2 fold enrichment (6-mer frequency, TF over GST control)","1.18 fold enrichment (6-mer frequency, TF over GST control)"
GATGTA,"1.29 fold enrichment (6-mer frequency, TF over GST control)","1.46 fold enrichment (6-mer frequency, TF over GST control)","1.21 fold enrichment (6-mer frequency, TF over GST control)","1.27 fold enrichment (6-mer frequency, TF over GST control)","1.26 fold enrichment (6-mer frequency, TF over GST control)","1.38 fold enrichment (6-mer frequency, TF over GST control)","1.3 fold enrichment (6-mer frequency, TF over GST control)","1.31 fold enrichment (6-mer frequency, TF over GST control)","1.35 fold enrichment (6-mer frequency, TF over GST control)"
